# Laboratory results from PubChem BioAssay AID488969 (Vanderbilt High Throughput Screening Facility, 2010).
# In all, about 110,000 compounds were measured (“z-score”: median about -0.1, highest 2% from about 2 on). Only a selection was taken, and the highest values are over-represented in it overall. The source made the active and inactive calls.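 Rule for the calls: active = z-score in the third read window above 3 or below -3; inactive = the rest.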
# Target: Metabotropic glutamate receptor 8 (Rattus norvegicus) (UniProt P70579)
# Sequence (P70579 whole entry, looked up): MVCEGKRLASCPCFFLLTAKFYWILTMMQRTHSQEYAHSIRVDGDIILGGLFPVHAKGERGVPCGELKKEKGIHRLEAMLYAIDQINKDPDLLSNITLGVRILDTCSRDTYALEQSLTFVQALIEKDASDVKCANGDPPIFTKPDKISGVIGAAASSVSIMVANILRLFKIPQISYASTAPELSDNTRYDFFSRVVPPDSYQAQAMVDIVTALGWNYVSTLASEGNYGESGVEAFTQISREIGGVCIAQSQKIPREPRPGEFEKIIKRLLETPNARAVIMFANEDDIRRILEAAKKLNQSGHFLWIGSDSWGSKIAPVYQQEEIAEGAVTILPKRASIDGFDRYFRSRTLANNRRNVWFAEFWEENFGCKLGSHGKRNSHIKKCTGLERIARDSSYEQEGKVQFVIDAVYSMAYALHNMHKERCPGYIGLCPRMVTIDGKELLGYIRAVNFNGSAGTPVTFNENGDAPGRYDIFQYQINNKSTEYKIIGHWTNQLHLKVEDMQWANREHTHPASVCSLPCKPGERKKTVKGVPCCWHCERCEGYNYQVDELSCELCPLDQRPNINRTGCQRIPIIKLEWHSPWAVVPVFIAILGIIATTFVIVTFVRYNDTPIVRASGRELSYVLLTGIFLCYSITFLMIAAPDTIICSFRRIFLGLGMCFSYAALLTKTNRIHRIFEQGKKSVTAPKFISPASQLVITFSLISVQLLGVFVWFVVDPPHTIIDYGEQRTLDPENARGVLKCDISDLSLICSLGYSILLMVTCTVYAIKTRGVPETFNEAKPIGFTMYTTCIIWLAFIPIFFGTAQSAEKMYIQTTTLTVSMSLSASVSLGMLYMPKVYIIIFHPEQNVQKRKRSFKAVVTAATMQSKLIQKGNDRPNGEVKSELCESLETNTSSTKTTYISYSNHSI
# Assay: mGluR8 Gi/Go-coupled signaling modulation – cell-based, rat, thallium flux, HTS, primary screen (AID 488969)
# Details: HEK293 rat mGluR8, GIRK (G protein-gated inwardly rectifying potassium channel) thallium flux, FluoZin2; at 10 µM; stronger effect = higher value; submaximal glutamate (EC20) added with thallium
row,Compound,z-score
1,OC(CN1C2=NCCCN2c2ccccc21)c1ccc(Cl)cc1 (centres undefined),0.782
2,CCOC(=O)C(CC)n1cnc2c(nnn2-c2ccc(OC)cc2)c1=O (centres undefined),4.43 (active)
3,Cn1c(=O)cc(SCC(=O)NCC2CCCO2)c2ccc(Cl)cc21 (centres undefined),0.0952
4,O=C(CSc1nnc(-c2ccc(F)cc2)o1)Nc1ccccc1N1CCOCC1,-0.906
5,CCOC(=O)c1ccc(NC(=O)CN2C(=O)CNC2=O)cc1,-0.263
6,Cc1ccc(N2C(=O)C(Cl)=C(N3CCOCC3)C2=O)cc1Cl,-0.0801
7,COc1ccc(OC)c(-c2cc(C(=O)Nc3c(C)nn(Cc4ccccc4Cl)c3C)no2)c1,-0.834
8,Cc1cc(C)c2nc(SCC(=O)N3CC(=O)Nc4ccccc43)c(C#N)cc2c1,-0.188
9,COc1ccc(C(=O)NC(=S)NNC(=O)Cc2cccs2)cc1,0.741
10,COc1cc(OC)cc(-n2nnnc2SCC(=O)N2CCCC2)c1,0.154
11,CCn1cc(C2=NOC(C(=O)Nc3ccccc3C(=O)OC)C2)c(C)n1 (centres undefined),-0.574
12,Cc1cc(N2CCN(c3ccccc3)CC2)nc(NCc2ccccc2)n1,3
13,Cc1ccc(C)c(NC(=O)CSc2nnc(CCNC(=O)OC(C)(C)C)o2)c1,0.761
14,S=c1nn[nH]n1C12CC3CC(CC(C3)C1)C2,2.46
15,C=CCN(Cc1cccc(OC)c1OC)S(=O)(=O)N(C)C,-0.164
16,Cc1c(CCOC(=O)CC23CC4CC(CC(C4)C2)C3)sc[n+]1CC(=O)c1ccc(Br)cc1,0.0917
17,COc1ccc(Br)cc1CN1CCCCCCC1,0.169
18,Cc1ccc(S(=O)(=O)N2CCCCC2)cc1NC(=O)COC(=O)c1cc[n+]([O-])cc1,-0.223
19,O=C(Nc1nc(-c2ccc(Cl)s2)cs1)c1ccccc1,0.171
20,CCOC(=O)Nc1sc2c(c1C(=O)OCC)CCC2,0.418
21,O=C(NCc1ccncc1)C1CCCN(S(=O)(=O)Cc2ccccc2)C1 (centres undefined),-0.193
22,S=C(Nc1ccccc1)c1nc2ccccc2s1,2.64
23,CCN(CC)C(=O)COc1ccc2oc(C)c(C(=O)OC(C)C)c2c1,-0.537

row,Compound,z-score
1,COc1ccc(CCC(C)NCC2CCCCC2)cc1 (centres undefined),0.819
2,CCCCc1ccc(NC(=S)Nc2cccnc2)cc1,2.66
3,c1coc(-c2nnc(NC3=NCCC3)o2)c1,1.08
4,O=C(Nc1ccc(Br)cc1F)C1CCCO1 (centres undefined),-0.0425
5,N#CCCN(Cc1ccccc1)C(=S)Nc1ccccc1,-0.262
6,COc1cc(OC)c(OC)cc1CN(C)C(c1ccccc1)c1nnnn1-c1ccccc1C (centres undefined),0.0196
7,O=C(CCCOc1ccc(Cl)cc1Cl)N/N=C\C1CCCCC1,-0.118
8,CCc1ccc(C2NC(C(=O)O)CS2)cc1 (centres undefined),-0.258
9,COC(=O)CC(=O)CSc1nc2c(cc1C#N)CCC2,-0.106
10,COC(=O)c1ccccc1NC(=S)NC(NC(=O)COc1ccccc1)C(Cl)(Cl)Cl (centres undefined),-0.203
11,CC(=O)c1nc(N2C(=O)CC(Cc3ccc(C)cc3)C2=O)sc1C (centres undefined),-0.714
12,O=[N+]([O-])c1cc(Cl)cc(C2=NCCN2)c1,0.173
13,Cc1ccccc1NC(=S)NC(=O)c1cncc(Br)c1,6.92 (active)
14,CCCn1c(C)cc(/C=C(\C#N)C(=O)OCC(=O)Nc2cc(OC)c(OC)c(OC)c2)c1C,-0.21
15,CC1CCN(CCn2c(=S)[nH]c3ncccc3c2=O)CC1,4.47 (active)
16,CCN1CCN(C(=O)C(C)N(c2ccc(C)cc2)S(C)(=O)=O)CC1 (centres undefined),1.05
17,C=CCONC(=O)c1cc(OCC(F)(F)F)ccc1OCC(F)(F)F,-0.0898
18,Cc1ccc(OCC(=O)c2ccc3c(c2)CCCC3)cc1C,-0.12
19,O=C(Nc1cccc(S(=O)(=O)N2CCCC2)c1)c1ccc2c(=O)n3c(nc2c1)CCCCC3,-1.24
20,COc1ccc(-c2ccc(/C=C3/C(=N)N4C=CSC4=NC3=O)o2)c([N+](=O)[O-])c1,0.455
21,CCOC(=O)c1ccc(COC(=O)c2nonc2N)cc1,-0.0847
22,COC(=O)c1sc(NC(=S)NC(=O)c2ccccc2)nc1C,2.47
23,Clc1ccccc1CN(Cc1ccccc1)C(c1cccs1)c1nnnn1C1CCCC1 (centres undefined),-0.135

row,Compound,z-score
1,COc1ccc(NC2=NC(=S)N(c3ccc(C)cc3)C23CCCCC3)cc1,0.796
2,COC(=O)c1ccccc1NC(=O)C1CCC(=O)N1S(=O)(=O)c1ccc(C)cc1 (centres undefined),0.251
3,CC(=O)N(C)c1nnc(-c2ccccn2)s1,-0.0164
4,Cc1nc(N2CCN(C)CC2)c2c(C)c(C(=O)Nc3ccc(C)c(F)c3)sc2n1,-0.555
5,CC(C)NC(=S)NC(=O)/C=C/c1cccc2ccccc12,0.214
6,O=C1CN=C(Nc2ccc(Cl)cc2)N1c1ccccc1,-0.0445
7,CCN(CC)P1(=O)OC(c2cc(OC)c(OC)c(OC)c2)=Nc2c1c(C)nn2-c1ccccc1 (centres undefined),-1.4
8,S=C(Nc1cccc2ccccc12)N1CCN(c2ncccn2)CC1,-0.1
9,COc1ccc(-c2nnn(CC(=O)N(C3CCCCC3)C(C)C(=O)NC3CCCC3)n2)cc1OC (centres undefined),1.3
10,CCOC(=O)N1CCC(N2C(=O)c3ccccc3C2Nc2ccccc2C)CC1 (centres undefined),2.74
11,O=C(Nc1ccc(F)cc1)c1ccc(-n2ccnc2)nc1,-0.238
12,O=C(Nc1nnc(-c2ccccn2)o1)c1ccc(Br)cc1,2.32
13,COc1ccc(/C=N/NC(=O)CSc2nnc(CCCc3ccc(OC)c(C)c3)o2)cc1,-0.18
14,OC(CN1C2=NCCCN2c2ccccc21)c1ccc(Br)cc1 (centres undefined),3.3 (active)
15,CCC(c1nnnn1C(C)(C)C)N1CCN(C2CCCC2)CC1 (centres undefined),0.224
16,CC1(C)Cc2ccccc2C(=O)N1,0.0959
17,O=C(NCC1CCCO1)c1c(O)c2c([nH]c1=O)CCCC2 (centres undefined),2.44
18,Cc1noc(/C=C/N(C)C)c1S(=O)(=O)N1CCCC(C(=O)NCc2ccc(Cl)cc2)C1 (centres undefined),-0.29
19,Cc1c(Cl)cccc1NC(=S)/C(=C(\[O-])c1ccc(Cl)s1)[n+]1ccccc1,2.24
20,Cc1cc(C)nc(SCc2nnc(SCC(=O)Nc3nccs3)n2C)n1,0.465
21,O=C(c1ccccc1)n1nc(-c2ccccc2)nc1NCc1ccco1,0.149
22,CCN(CC)C(=O)CN(c1ccc2c(c1)OCO2)S(C)(=O)=O,2.51
23,Cc1cccc(NC(=O)C2Cc3ccccc3CN2C(=O)OCc2ccccc2)c1C (centres undefined),-0.188
